# The whole screen tested about 320,000 compounds, of which about 2,100 (0.66%) were called active. Another 53% or so got no clear call; they are omitted. Calls follow the shape of the dose curve; as a rule, active = well fitted inhibition curve with a large enough effect in the signal ratio, with a control signal flat (not every such curve was filed as active); inconclusive = small, poorly fitted or top-dose-only effect, or effect the other way, or a change in a side signal; inactive = flat fitted curve, though single readings scatter; the % refers to the signal ratio. The sample as a whole holds a higher share of actives than the screen did.
# Test: qHTS Assay for Lipid Storage Modulators in Drosophila S3 Cells;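 as to cell number change: cells counted by Cell Tracker Red CMTPX staining in the red channel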; as to lipid storage change, negative = inhibition: % is scaled to controls: 0 for no effect and ±100 for the full control effect
# Settings: BODIPY lipid droplet fluorescence, 18-24 h, cells fed with added oleic acid; cell number change: measured here: cell count max response; series mostly up to 46.1 µM
# Excerpt: NIH Molecular Libraries Probe Production Centers Network [MLPCN] NIH Chemical Genomics Center [NCGC] MLPCN Grant: 1 R03 MH085686-01 Assay Submitter (PI): Beller, Mathias; Max-Planck-Institut fur Biophysikalische Chemie NCGC Assay Overview: Storing lipids as a reservoir for energy or the anabolism of elementary metabolites is a common feature of probably all cells and is conserved from bacteria to humans. The universal cellular lipid storage organelle is the so-called lipid storage droplet (LD). Although ubiquitous, LDs share a simple structure composed of a hydrophobic core that harbors the storage lipids, which is shielded by a droplet-specific phospholipid monolayer to which proteins are attached. The current model of LD biogenesis involves an incorporation of the lipid core into the membrane leaflets of the endoplasmic reticulum (ER) followed by a subsequent budding-like maturation of a LD, which ultimately pinches off. Once released, LD volume can increase by localized lipogenesis or fusion of existing droplet. Storage lipids are re-mobilized enzymatically by lipase activity. Lipase regulation in the adipocyte is heavily studied and involves multiple components including catecholamine signaling, the LD-associated proteins Perilipin and comparative gene identification (CGI-58) and at least two lipases named hormone sensitive lipase (HSL) and adipocyte triglyceride lipase (ATGL). LD regulation outside of the adipocyte is poorly understood and only few components are known. However, there is an urgent need to learn more about ectopic fat depots as mislocalized storage of lipids, for example in the liver or muscle, is an eminent health problem associated with insulin resistance or the metabolic syndrome. We developed a laser-scanning cytometer assay to enable 1,536-well screening and combined the results of the small molecules screen with an RNAi database based on lipid storage.
# Triacsin C (Sigma-Aldrich T-4540), an inhibitor of long-chain fatty acyl CoA synthetase that blocks synthesis of triglycerides, was used as a positive control for lipid under-storage. A total of 23 nL of compound solution of different concentrations were transferred to the assay plates using a Kalypsys pin tool equipped with a 1,536-pin array containing 10-nL slotted pins (FP1S10, 0.457-mm diameter, 50.8 mm long; V&P Scientific). One microliter of oleic acid (400 uM) was added, and the plate was lidded with stainless steel rubber gasket lined lids containing pinholes. […] Fluorescence was detected by excitation of the fluorophores with a 488-nm laser on an Acumen Explorer (TTP Lab Tech). The total intensity in channel 2 (500-530 nm) reflected lipid droplet accumulation. Cells were detected using channel 3 (575-640 nm) with 5-um width and 100-um depth filters. The ratio of the number of objects in PMT channel 2 over the number of objects in PMT channel 3 was also calculated. Percent activity was computed relative to an internal control (100% inhibited lipid droplet deposition due to the presence of 20 uM Triacsin C), which was added to 32 wells/plate.
# Potency is read from the fitted curve at half-maximal effect.
Structure (SMILES),Potency,cell number change,"lipid storage change, negative = inhibition"
CCC(=O)Nc1ccc(NC(=O)c2ccccc2Cl)nc1,inactive,7.43%,
O=C(NCCCN1CCCC1=O)c1cc(S(=O)(=O)N2CCOCC2)ccc1Cl,inactive,15%,
COc1ccc(C(=O)C[n+]2cccc(C)c2)cc1,inactive,11.3%,
CC1CN(C(=O)c2cc3c(=O)n4ccccc4nc3n2C)CC(C)O1 (configuration not stated),inactive,15.1%,
CCCCCCC(=O)NN1CCN(C)CC1,25.9 µM (active),-18.7%,
O=C(NCCN1C(=O)S/C(=C/c2cccnc2)C1=O)c1cccs1,2.31 µM (active),-5.78%,
COc1ccc(S(=O)(=O)N(C)c2ccc(C(N)=O)cc2)cc1,18.4 µM (active),,
Cc1ccc(-n2ncc3c(=O)[nH]c(SCC(=O)N4CCCc5ccccc54)nc32)cc1,inactive,,
O=C(O)CCCc1ccc2ccc3cccc4ccc1c2c34,inactive,11.3%,
COc1ccc(N2C(=O)C3CCCN3C2=S)cc1 (configuration not stated),inactive,13%,
COc1ccc(C(C)N2CC34C=CC(O3)C(C(=O)OCC(C)C)C4C2=O)cc1 (configuration not stated),inactive,-0.854%,
O=C(CSc1nc(-c2ccc(F)cc2)nc2c1Cc1ccccc1O2)Nc1ccc(C(=O)O)cc1,inactive,-7.56%,
CC(C)Oc1ccc(CNC(=O)Cn2c(=O)c3cccn3c3cccnc32)cc1,inactive,-16.2%,
CCCCc1ccc(NC(=S)NCCO)cc1,inactive,,
O=C(CN1CC(c2ccccc2)CC1=O)OCc1cccc(Br)c1 (configuration not stated),inactive,15.3%,
O=C1NC2(CCCCCCC2)C(=O)N1Cc1ccc(F)cc1,inactive,7.12%,
Clc1cccc(Cl)c1NC1=NCCC1,inactive,6.79%,
CC(C)NC(=O)CN(Cc1ccc2c(c1)OCO2)C(=O)CCC(=O)Nc1ccccn1,18.4 µM (active),0.42%,
CC1(C)N=C(/C=N/O)C=[N+]1[O-],6.51 µM (active),-9.07%,
Cc1cc(C)nc(NS(=O)(=O)c2ccc(NC(=O)Nc3ccccc3F)cc2)n1,inactive,-10.1%,
Cc1ccc2nc(NC(=O)CSc3nnc(C)c(=O)n3N)sc2c1,inactive,0.333%,
CCOc1ccccc1C(=O)NC(CO)C(=O)O (configuration not stated),20.6 µM (active),-20.4%,
CCOC(=O)N1CCN(C(=O)c2oc3ccc(S(=O)(=O)N4CCCCC4)cc3c2C)CC1,inactive,,
CCOC(=O)C1=C(C)NC2=C(C(=O)CCC2)C1c1cccs1 (configuration not stated),inactive,25.2%,

Structure (SMILES),Potency,cell number change,"lipid storage change, negative = inhibition"
O=C(NCC(=O)N1CCN(c2ccccc2F)CC1)c1ccc(Br)o1,inactive,,
C/C(=N/Nc1ccccc1[N+](=O)[O-])c1ccc([N+](=O)[O-])cc1,inactive,22.2%,
Nc1nc(-c2ccccc2)cn1/N=C/c1ccccc1,inactive,9.59%,
O=[N+]([O-])c1ccccc1/C=N/N1CCN(Cc2ccccc2)CC1,1.3 µM (active),-5.28%,
COc1ccc(NC(=O)COc2cccc(-n3cnnn3)c2)cc1,inactive,-3.85%,
COc1ccc(CCNS(=O)(=O)c2c(C)[nH]c(C)c2C(=O)N2CCCCC2)cc1OC,inactive,-25.1%,
COc1ccc(CN(C)S(=O)(=O)c2nnc(NC(=O)c3ccccc3OC)s2)cc1OC,inactive,-3.88%,
Cc1ccc(S(=O)(=O)NCCC(=O)NCCOc2ccccc2)cc1,,2.02%,-20.7% [at 0.0737 µM] (inactive)
CCOC(=O)Cn1c(=N)n(CCOc2ccc(Br)cc2)c2ccccc21,inactive,-7.97%,
CCOC(=O)C1CCN(c2cc3c(cc2NC(=O)c2ccc(F)cc2)n(C)c(=O)n3C)CC1,inactive,-8.96%,
CCOc1ccc(C(C(=O)NCC2CCCO2)N(Cc2cccnc2)C(=O)c2snc(C(N)=O)c2N)cc1 (configuration not stated),inactive,-2.82%,
O=C1NCCn2ccc(=O)cc21,inactive,4.17%,
COc1ccc(/C=C(\NC(=O)c2ccc(OC)cc2)C(=O)Nc2ccc(C(=O)O)cc2)cc1,inactive,11.1%,
Cc1cc(N/N=C/c2ccc(O)cc2O)nc(N2CCOCC2)n1,inactive,-4.63%,
CCN(CC)C(=O)c1cccc2c1C(=O)c1ccccc1-2,inactive,11.5%,
CN(Cc1ccc2c(c1)OCO2)C(=O)c1cc(-c2ccccc2)c(N2CCOCC2)s1,inactive,-5.64%,
CCn1cc(C(=O)N(C)CC(OC)OC)c(=O)c2cc(S(=O)(=O)N3CCOCC3)ccc21,inactive,3.42%,
COc1ccc(C(=O)COC(=O)CNC(=O)c2ccc(OC)cc2)cc1,inactive,,
CC(C)(C)c1csc(Sc2ncccc2[N+](=O)[O-])n1,inactive,-11.2%,
COc1ccc(-c2cc(=O)oc3c(C)c(OCC(=O)N(C)C)ccc23)cc1,inactive,,
COc1ccc(OC)c(NC(=O)CN2C(=O)C(=O)N(Cc3ccccc3)C2=O)c1,2.31 µM (active),-12.4%,
CCCNC(=O)c1ccc(N2CCC3(CC2)CC(c2cccc(Br)c2)=NO3)c(NC(=O)c2cccc(C)c2)c1,inactive,-6.01%,
CC(OC(=O)Cc1c(F)cccc1Cl)C(=O)NC1CCCCC1C (configuration not stated),16.4 µM (active),-24.1%,

# Source: PubChem BioAssay AID2685 (National Center for Advancing Translational Sciences (NCATS), 2010)
